# Laboratory results as given in PubChem BioAssay AID1159580 (chemical genetic matrix, 2015).
# The campaign covered roughly 5,500 compounds. About 2,000 (36%) were called active. Roughly 18% stayed inconclusive and do not appear here. The list shows a part of the results. Unmarked numbers belong to inactive results. Cut-off read from the data, not from the text of the source: active = normalized growth mostly below about 0.91 (no sharp cut-off); inconclusive = no clear call, values can overlap the other calls; inactive = mostly above about 0.92.
# Assay: chemical genetic growth profiling, strain panel (AID 1159580);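 note: tested at 20 µM; growth read once vehicle control cultures reached saturation at 30 °C; 1 = growth at the plate median or of vehicle wells; lower values mean less growth of the strain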
# Conditions: S. cerevisiae deletion strains, growth OD
smiles,measurement,setting,value
Cc1ccc2cc(NC(=O)c3ccco3)ccc2n1,normalized growth,"locus YAL013W, strain DEP1, active compounds read low",0.987
same,normalized growth,"locus YBR229C, strain ROT2, active compounds read low",0.998
same,normalized growth,"locus YCL061C, strain MRC1, active compounds read low",0.991
same,normalized growth,"locus YDL101C, strain DUN1, active compounds read low",1.02
same,normalized growth,"locus YDR150W, strain NUM1, active compounds read low",0.901
same,normalized growth,"locus YEL061C, strain CIN8, active compounds read low",0.895 (active)
same,normalized growth,"locus YGR078C, strain PAC10, active compounds read low",0.989
same,normalized growth,"locus YGR229C, strain SMI1, active compounds read low",0.989
same,normalized growth,"locus YHR030C, strain SLT2, active compounds read low",0.309 (active)
same,normalized growth,"locus YHR087W, strain rtc3, active compounds read low",1.01
same,normalized growth,"locus YJR043C, strain POL32, active compounds read low",0.998
same,normalized growth,"locus YJR075W, strain HOC1, active compounds read low",0.994
same,normalized growth,"locus YKL190W, strain CNB1, active compounds read low",0.9 (active)
same,normalized growth,"locus YLR039C, strain RIC1, active compounds read low",0.972
same,normalized growth,"locus YLR058C, strain SHM2 (second series), active compounds read low",1.01
same,normalized growth,"locus YLR085C, strain ARP6, active compounds read low",0.286 (active)
same,normalized growth,"locus YLR262C, strain YPT6, active compounds read low",1.01
same,normalized growth,"locus YML094W, strain GIM5, active compounds read low",0.96
same,normalized growth,"locus YMR219W, strain ESC1, active compounds read low",1
same,normalized growth,"locus YMR263W, strain SAP30, active compounds read low",0.938
same,normalized growth,"locus YMR307W, strain GAS1, active compounds read low",0.518 (active)
same,normalized growth,"locus YNL128W, strain TEP1, active compounds read low",0.962
same,normalized growth,"locus YNL153C, strain GIM3, active compounds read low",1
same,normalized growth,"locus YNL298W, strain CLA4 (second series), active compounds read low",0.807 (active)
same,normalized growth,"locus YNL322C, strain KRE1, active compounds read low",1.01
same,normalized growth,"locus YNR030W, strain Alg12, active compounds read low",0.841 (active)
same,normalized growth,"locus YPL055C, strain LGE1, active compounds read low",0.92
same,normalized growth,"locus YPL241C, strain CIN2, active compounds read low",0.804 (active)
same,normalized growth,"locus YPR135W, strain CTF4, active compounds read low",0.385 (active)
